# Screens (PubChem BioAssay)
# Sampled rows, rich in hits. Any-hit rate of the full collection: about 3.3%.
# UHRF1 MBD2 ctr = human UHRF1 methylated DNA binding inhibitors; Q96T88; UHRF1 binding to methylated oligo, TR-FRET; inhibition, % at 4.4 µM; 370,000 compounds, 0.75% hits; in the data active = inhibition above about 21%;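 also: UHRF1 SRA domain binding a hemimethylated CpG hairpin DNA probe; 0% = median of test compound wells and 100% = reference inhibitor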
# Target sequence (Q96T88 whole entry, looked up, the tested form may be a part): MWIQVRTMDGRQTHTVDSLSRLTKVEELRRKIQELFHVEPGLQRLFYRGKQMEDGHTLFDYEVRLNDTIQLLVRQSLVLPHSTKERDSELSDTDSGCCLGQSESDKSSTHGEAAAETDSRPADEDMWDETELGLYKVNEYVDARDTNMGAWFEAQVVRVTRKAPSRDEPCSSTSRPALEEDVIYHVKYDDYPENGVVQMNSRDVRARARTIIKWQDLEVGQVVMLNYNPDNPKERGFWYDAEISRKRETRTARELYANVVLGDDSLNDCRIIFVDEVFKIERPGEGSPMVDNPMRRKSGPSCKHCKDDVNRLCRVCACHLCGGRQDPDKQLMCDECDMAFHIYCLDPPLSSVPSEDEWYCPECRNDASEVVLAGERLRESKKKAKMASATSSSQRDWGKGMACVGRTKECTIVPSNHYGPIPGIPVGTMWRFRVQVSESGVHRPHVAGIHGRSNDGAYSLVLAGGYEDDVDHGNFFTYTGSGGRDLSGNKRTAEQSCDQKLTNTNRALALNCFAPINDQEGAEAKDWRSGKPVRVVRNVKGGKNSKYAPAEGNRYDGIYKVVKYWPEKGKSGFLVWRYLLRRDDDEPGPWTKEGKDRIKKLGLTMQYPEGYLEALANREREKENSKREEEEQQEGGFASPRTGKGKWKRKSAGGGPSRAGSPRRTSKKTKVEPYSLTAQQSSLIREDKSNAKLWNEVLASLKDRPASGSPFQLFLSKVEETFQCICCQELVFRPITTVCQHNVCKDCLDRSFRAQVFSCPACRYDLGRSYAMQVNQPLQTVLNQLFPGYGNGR
# PRMT1 FP inh = inhibitors of human PRMT1; Q99873; recombinant PRMT1, activity-based probe fluorescence polarization; inhibition, % at 2.79 µM; 370,000 compounds, 1.3% hits; AID 652257;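 active = inhibition above about 21% made by adding two undisclosed values, limit read from the data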
# PfM18AAP inh-1 = blocks P. falciparum M18 aspartyl aminopeptidase. recombinant PfM18AAP, H-Glu-NHMec fluorogenic cleavage. 290,000 compounds, 1.2% hits. AID 1822. inhibition, % at 7.35 µM;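 active = inhibition above the campaign mean inhibition over all tested compounds plus 3 SD, cut at about 28% in these data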;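 also: 0% = plate median of test compound wells and 100% = 2 mM ZnCl2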
# MBD2 inh = inhibitors of human MBD2 binding to methylated oligonucleotide | Q9UBB5 | TR-FRET | inhibition, % at 4.4 µM | 370,000 compounds, 0.31% hits; in the data active = inhibition above about 13%
# PfG6PD inh = PfG6PD (Plasmodium falciparum) enzyme inhibition; PfGluPho enzyme, NADPH resazurin-diaphorase fluorescence; inhibition, % at 20 µM; 350,000 compounds, 0.78% hits; AID 504690;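 active = inhibition reaching at least a set limit at 20 µM in the primary screen, cut at about 59% in these data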;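 also: 0% = DMSO wells with substrate and 100% = DMSO wells lacking glucose-6-phosphate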
# PfM18AAP inh-2 = PfM18AAP inhibition, confirmation; shares compounds with PfM18AAP inh-1; recombinant PfM18AAP, H-Glu-NHMec fluorogenic cleavage; inhibition, % at 7.35 µM; 2,400 compounds, 28% hits; AID 2170;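 active = mean inhibition over replicate wells above the hit cutoff set for the earlier primary screen, cut at about 29% in these data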;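 also: 0% = median of test compound wells and 100% = 2 mM ZnCl2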
# CTSL1 counter = Cathepsin L (human) inhibition, confirmation; 2,400 tested, under 10 active; inhibition, % at 5.96 µM; shares compounds with PfM18AAP inh-1; purified cathepsin L1, Z-Leu-Arg-MCA fluorescence;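 active = average inhibition across replicates above the hit cutoff set in the earlier primary screen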;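 also: 0% = median of test compound wells and 100% = Z-Phe-Ala-diazomethylketone 1 µM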
# Starred values were filed as active, the others as inactive; x = not tested or not shown.
SMILES,UHRF1 MBD2 ctr,PRMT1 FP inh,PfM18AAP inh-1,MBD2 inh,PfG6PD inh,PfM18AAP inh-2,CTSL1 counter
COc1cc(F)c(S(=O)(=O)N2CCCN(S(=O)(=O)c3cccc(N)c3)CC2)c(F)c1,0.3,-1.5,x,5.5,x,x,x
CCOc1ccc2[nH]cc(C(=O)O)c(=O)c2c1,3.2,-1.1,50.8*,2.5,-8.6,-36.3,0.6
NC(=O)CS(=O)(=O)c1ccc(Cl)cc1,10.3,0.6,40.1*,2.0,-0.5,-55.6,-2.0
Oc1c(/C=N/c2ncn[nH]2)ccc2ccccc12,-5.5,-2.1,63.7*,0.2,30.8,52.1*,-4.1
CN(C)c1cc(-c2ccc(Br)cc2)oc(=O)c1Cl,-7.2,6.3,1.6,-5.1,38.8,x,x
O=C(COC(=O)c1ccc(O)cc1)Nc1ccccc1,-2.0,-0.8,-5.0,6.0,6.4,x,x
CCC[C@H]1[C@@H](NC(=O)c2ccc(N(C)C)cc2)CC[C@@]23CCCN2C(=O)CCC[C@@H]13,1.8,2.8,x,-6.0,x,x,x
COCCN1Cc2cccc(C(=O)NCc3ccccn3)c2C1=O,2.5,1.5,-10.7,-0.1,-6.0,x,x
Nc1ccc([N+](=O)[O-])cc1C(=O)NNC(=O)c1ccco1,0.5,4.7,32.6*,-4.7,4.2,13.9,2.9
COc1ccc(C(=O)CSc2nnc(-c3ccco3)n2CC2CCCO2)cc1 (stereo not drawn),-2.3,-1.5,-7.4,-1.6,9.0,x,x
CC[n+]1c(C)sc2cc(OC)ccc21,-3.4,54.4*,36.6*,-3.4,37.6,-19.9,1.5
Cc1ccc(NC(=O)c2ccccc2OCC(=O)Nc2ccccc2F)cc1S(=O)(=O)N(C)C,0.3,2.2,x,-1.9,2.0,x,x
CC(C)c1ccc(NC(=O)C2Cc3c(-c4cccc(C(N)=O)c4)ccnc3O2)cc1 (stereo not drawn),1.3,2.0,x,2.2,x,x,x
CCc1ccccc1NC(=O)Nn1cnnc1,4.1,2.2,55.9*,0.4,-1.6,37.8*,-5.6
NCCc1ccc(O)c(O)c1,6.2,10.1,72.7*,7.1,40.0,66.1*,-3.5
COC(=O)[C@]12C[C@H](CC(=O)NCc3ccc(C)o3)C(=O)N(Cc3cccc4ccccc34)C1=C[C@H](C1CCCC1)O[C@@H]2C,-1.1,1.4,x,4.8,x,x,x
O=C(Oc1ccccc1O)c1cccc2ccccc12,-1.6,-0.6,61.3*,-0.1,x,4.5,-0.1
CNC(=S)N/N=C(\C)c1ccc(N2CCOCC2)cc1,-2.6,2.5,-1.6,0.7,1.2,x,x
Cn1cnnc1SCC(=O)c1ccc(O)c(O)c1,2.9,7.9,53.3*,3.4,2.0,34.9*,2.8
Cc1ccc(O)c(Nc2c3ccccc3nc3ccccc23)c1,-10.2,3.8,42.7*,-9.8,2.9,-48.4,4.7
COc1ccc(NC(=O)n2nc(OC(=O)c3cccs3)cc2N)cc1,-0.8,24.3*,49.7*,3.2,17.6,4.8,-16.7
Cc1ccc(C(=O)Nn2cnnc2)cc1[N+](=O)[O-],-0.3,-1.8,42.8*,-0.4,-6.4,38.9*,-4.5
CCn1nnc2cc(C(=O)OCC(=O)N(C)Cc3cccc(F)c3)ccc21,1.9,0.5,x,1.8,11.2,x,x
COc1cc(C2CC(=O)n3c(nc4ccccc43)S2)cc(OC)c1OC (stereo not drawn),x,x,0.5,x,x,x,x
Cc1onc(-c2ccccc2)c1C(=O)NCC(O)c1ccccc1 (stereo not drawn),0.5,-0.2,2.8,-2.1,1.9,x,x
SMILES,UHRF1 MBD2 ctr,PRMT1 FP inh,PfM18AAP inh-1,MBD2 inh,PfG6PD inh,PfM18AAP inh-2,CTSL1 counter
CN(CC(=O)Nc1ccccc1Cl)C(=O)COC(=O)c1ccc(=O)n(Cc2ccccc2)n1,-1.5,3.0,x,-4.0,1.9,x,x
O=C(O)CSc1nc2ccccc2o1,-2.1,-1.9,6.0,-5.2,-14.3,x,x
O=C1C2CC=C(Cl)CC2C(=O)N1c1ncn[nH]1 (stereo not drawn),0.2,-3.1,52.9*,-0.9,-4.9,7.6,-5.6
O=c1[nH]c(-c2ccc(Cl)cc2)cs1,3.8,2.6,3.3,3.5,-9.4,x,x
C[C@@H]1COc2cccc(NCCCN3CCOCC3)c2S(=O)(=O)N1,17.8,3.2,x,5.7,x,x,x
CC(=O)Oc1cc2cccc(OC(C)=O)c(=O)c2c(OC(C)=O)c1OC(C)=O,x,x,53.2*,x,3.7,30.0*,-11.2
O=C(CCCn1c(SCC(=O)c2ccc(O)c(O)c2)nc2ccccc2c1=O)NCC1CCCO1 (stereo not drawn),0.8,6.7,52.8*,-1.7,-20.0,38.5*,3.4
Oc1ccc(/C=N/Nc2nc(N3CCCC3)nc(N3CCCC3)n2)cc1O,17.4,3.8,54.1*,2.8,21.4,28.1*,4.8
Cc1ccccc1/C=N/n1c(COc2ccccc2)n[nH]c1=S,-1.0,-0.7,12.5,-1.7,15.3,x,x
S=c1[nH]nc(-c2cc(-c3ccccc3)n[nH]2)n1N=Cc1cccc(Oc2ccccc2)c1,1.4,9.2,x,1.8,x,x,x
CC1C/C(=N/N2C(=O)CSC2=S)CC(C)(C)C1 (stereo not drawn),-3.8,18.0,38.0*,-2.0,-6.6,-19.7,-2.5
COCCCn1c(SC(C)C(=O)Nc2c(C)n(C)n(-c3ccccc3)c2=O)n[nH]c1=O (stereo not drawn),0.0,-3.7,x,-0.7,1.8,x,x
O=C(/C(=N/N=C/c1ccc(O)c(O)c1)c1ccccc1)c1ccccc1,-0.2,2.7,47.6*,0.6,-16.2,29.9*,3.0
N#Cc1cc(-c2ccccc2)nc(NN)n1,-3.4,-6.2,42.6*,-1.0,-16.1,30.6*,6.5
CN(C(=O)c1cccc(NC(=O)Cc2cccc([N+](=O)[O-])c2)c1)C1CCCC1,0.3,-0.4,x,1.4,1.3,x,x
N#Cc1c(-c2ccc(F)cc2)cc(-c2ccccc2)nc1SCC(=O)NCC(=O)O,-2.9,12.1,50.6*,-1.4,23.4,5.8,6.0
O=C1CC(N2CCSCC2)C(=O)N1c1cccc(Br)c1 (stereo not drawn),-0.5,16.7,1.7,-3.3,-15.8,x,x
C/C(=N\NC(=O)COc1ccccc1)c1ccc(O)cc1,4.4,-2.4,0.7,-1.5,-9.6,x,x
Cc1ccc(C2CCC3(CCC(=O)N3CCOC(=O)Nc3ccc(Br)cc3)CC2)cc1 (stereo not drawn),-0.7,-1.1,x,-5.0,x,x,x
CC1=CC(O)(c2ccccn2)P(=O)(c2ccccc2)C=C1C (stereo not drawn),2.1,6.4,x,1.4,x,x,x
O=C(Nn1cnnc1)c1ccc(OC(F)(F)C(F)C(F)(F)F)cc1 (stereo not drawn),-0.7,-3.0,38.5*,-3.1,-10.2,5.5,-5.9
Cc1cccnc1Nc1nc(-c2ccc(O)cc2)cs1,-5.1,-3.0,34.4*,0.5,1.9,30.2*,3.2
Cc1cc(C)nc(N/N=C/C2=C(N3CCOCC3)C(=C/c3ccccc3)/CC2)n1,-3.6,12.2,36.0*,-3.4,14.3,-42.6,6.6
COC(=O)c1cc(-c2cc3ccccc3s2)c(=O)n2c1CCC2,-2.6,-5.0,x,-4.3,x,x,x
